{"source": "PubChem BioAssay AID1817", "about": "(Sanford-Burnham Center for Chemical Genomics, 2009)", "note": "Out of some 290,000 compounds screened, about 50 (0.02%) were called active. This is one part of a sample in which actives are shown more often than they occur. Measured potencies and affinities stand elsewhere. Values without a mark were called inactive.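 How the source made its calls: active means displacement of at least 50% at 20 µM, with a fluorescence ratio check between 0.3 and a set limit; inactive means the rest.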"}
{"target": "E3 ubiquitin-protein ligase SIAH1 (Homo sapiens) (UniProt Q8IUQ4)", "sequence (Q8IUQ4 whole entry, looked up)": "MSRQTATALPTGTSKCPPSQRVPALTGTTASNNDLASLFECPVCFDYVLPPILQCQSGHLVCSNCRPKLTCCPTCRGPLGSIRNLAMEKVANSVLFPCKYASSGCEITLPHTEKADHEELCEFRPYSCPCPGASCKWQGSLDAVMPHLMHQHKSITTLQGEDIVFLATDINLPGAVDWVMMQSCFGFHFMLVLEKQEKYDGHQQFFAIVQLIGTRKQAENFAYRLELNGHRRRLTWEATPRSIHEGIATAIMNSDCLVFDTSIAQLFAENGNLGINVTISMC", "assay": "blockers of Siah-1 interaction with plectin peptide – biochemical, fluorescence polarization, rhodamine-plectin, uHTS, primary screen (AID 1817);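 further: plate controls were Siah plus tracer with DMSO for no effect and tracer alone without Siah for full effect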", "conditions": "Siah-1 / rhodamine-plectin peptide fluorescence polarization; at 20 µM; active compounds read high"}
{"smiles": "CC(C)c1ccc(N2C(=O)NC(=O)/C(=C\\C=C\\c3ccco3)C2=O)cc1", "displacement": "14.6%"}
{"smiles": "CCCCn1c(NC(=O)c2ccco2)c(C(=O)OCC)c2nc3ccccc3nc21", "displacement": "4.9%"}
{"smiles": "Cc1ccc(N2C(=O)NC(=O)/C(=C\\C=C\\c3ccco3)C2=O)cc1", "displacement": "12.1%"}
{"smiles": "O=[N+]([O-])c1ccc(N2CCNCC2)cc1NCc1ccco1", "displacement": "-3.7%"}
{"smiles": "C=C1C(=O)O[C@@H]2C[C@@H](C)[C@H]3C=CC(=O)[C@]3(O)C[C@@H]12", "displacement": "51.6% (active)"}
{"smiles": "CCOC(=O)c1c(NS(=O)(=O)c2ccccc2)n(CCCOC)c2nc3ccccc3nc12", "displacement": "67% (active)"}
{"smiles": "CCCCCn1c(NC(=O)c2ccco2)c(C(=O)OCC)c2nc3ccccc3nc21", "displacement": "64.6% (active)"}
{"smiles": "Cc1cc(C=O)c(C)n1C1CCCCC1", "displacement": "2.7%"}
{"smiles": "COCCCn1c(N)c(C(=O)OCCOC)c2nc3ccccc3nc21", "displacement": "2.9%"}
{"smiles": "C=C1C(=O)O[C@H]2C[C@@H](C)[C@@H]3C=CC(=O)[C@@]3(C)C[C@H]12", "displacement": "12.6%"}
{"smiles": "CC(C)c1ccc(N2C(=O)NC(=O)/C(=C/C=C/c3ccco3)C2=O)cc1", "displacement": "51.8% (active)"}
{"smiles": "C=C1C(=O)O[C@@H]2C[C@@H](C)[C@@H]3C=CC(=O)[C@@]3(C)[C@@H](O)[C@H]12", "displacement": "4.7%"}
{"smiles": "O=C(O)C1C2CCC(O2)C1C(=O)Nc1ccc(F)c(F)c1", "note": "(stereo not given)", "displacement": "10.6%"}
{"smiles": "CCCC12CN3CCN(C1)CC(CCC)(C3)C2=O", "displacement": "8.2%"}
{"smiles": "CCCCn1c(NS(=O)(=O)c2ccc(C)cc2)c(C(=O)OCC)c2nc3ccccc3nc21", "displacement": "34.7%"}
{"smiles": "COc1ccc(NC(=O)N2CCC3(CC2)OCCO3)cc1", "displacement": "-2.3%"}
{"smiles": "Cc1ccccc1-n1c(O)c(/C=N/N2CCOCC2)c(=O)[nH]c1=S", "displacement": "2.7%"}
{"smiles": "Cc1cccc(C)c1NC1=NCCCCS1", "displacement": "-1.2%"}
{"smiles": "CCOC(=O)c1c(N)n(CCCOC(=O)c2ccco2)c2nc3ccccc3nc12", "displacement": "2.6%"}
{"smiles": "O=C1NC(=S)N(Cc2ccco2)C(=O)/C1=C\\c1cccs1", "displacement": "21.3%"}
